Compound activity (PubChem)
Most compounds without a hit are left out; they make up all but 1.1% or so of the library.
OPRM1-OPRD1 inv – inverse agonist of human OPRM1-OPRD1 heterodimerization; 340,000 tested, 0.21% active; inhibition, % at 9.3 µM; P35372+P41143; cell-based MOR-DOR heterodimer luminescence, inverse agonism; in the data active = inhibition above about 22%, passing the limit was not always enough
Target sequence (P35372 whole entry, looked up): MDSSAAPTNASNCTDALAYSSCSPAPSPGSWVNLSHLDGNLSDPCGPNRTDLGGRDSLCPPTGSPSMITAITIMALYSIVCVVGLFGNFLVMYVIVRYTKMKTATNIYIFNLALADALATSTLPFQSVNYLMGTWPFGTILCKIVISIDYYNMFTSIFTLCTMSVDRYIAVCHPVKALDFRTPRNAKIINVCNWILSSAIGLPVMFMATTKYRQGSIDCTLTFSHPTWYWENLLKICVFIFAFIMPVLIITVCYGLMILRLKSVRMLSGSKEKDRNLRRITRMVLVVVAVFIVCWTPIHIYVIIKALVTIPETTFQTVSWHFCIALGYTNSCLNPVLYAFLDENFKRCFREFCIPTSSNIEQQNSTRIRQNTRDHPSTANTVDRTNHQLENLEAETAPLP
Target sequence (P41143 whole entry, looked up): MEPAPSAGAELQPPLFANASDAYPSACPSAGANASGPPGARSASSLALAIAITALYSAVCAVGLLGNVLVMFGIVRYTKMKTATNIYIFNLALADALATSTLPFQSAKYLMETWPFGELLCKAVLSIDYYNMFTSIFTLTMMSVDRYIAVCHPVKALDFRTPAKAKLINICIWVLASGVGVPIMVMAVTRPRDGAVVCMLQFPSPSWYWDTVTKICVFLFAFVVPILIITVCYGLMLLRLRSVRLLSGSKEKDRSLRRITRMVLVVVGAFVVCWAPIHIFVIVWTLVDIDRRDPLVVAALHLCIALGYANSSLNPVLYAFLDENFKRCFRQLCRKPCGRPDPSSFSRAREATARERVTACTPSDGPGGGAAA
HTR5A inv ctr – counter-screen for OPRM1-OPRD1 inverse agonists: human HTR5A inverse agonism. inhibition, % at 9.3 µM. 340,000 tested, 0.083% active. HTR5A cell line, luminescence; in the data active = inhibition mostly above about 23%, no sharp cut-off; inactive = mostly below about 18%
HTR5A ag – HTR5A agonism, opioid heterodimer counter-screen | HTR5A agonist assay, luminescence, cell-based | activation, % at 9.3 µM | 340,000 tested, 0.61% active; in the data active = activation mostly above about 9.5%, no sharp cut-off; inactive = mostly below about 7.6%
MOR-DOR ag – agonists of human mu-delta opioid receptor heterodimerization. activation, % at 9.3 µM. P35372+P41143. AID 504326. 340,000 tested, 0.3% active. cells, OPRM1-OPRD1 heterodimerization, luminescence
MOR-DOR ag conf – OPRM1-OPRD1 heterodimer agonism, confirmation; cells, MOR-DOR heterodimerization, luminescence complementation; activation, % at 9.3 µM; 830 tested, 45% active; AID 504904; shares compounds with MOR-DOR ag
HTR5A ag ctr2 – counter-screen for OPRM1-OPRD1 agonists: human HTR5A agonism | 830 tested, 8% active | HTR5A agonist counterscreen, cell luminescence | shares compounds with MOR-DOR ag | AID 504905 | activation, % at 9.3 µM; in the data active = activation above about 17%
A number is an active result; . = inactive; / = no result shown. Cut-off read from the data, not from the text of the source, unless noted: active = activation above about 18%; inactive = the rest.

SMILES	OPRM1-OPRD1 inv	HTR5A inv ctr	HTR5A ag	MOR-DOR ag	MOR-DOR ag conf	HTR5A ag ctr2
c1ccc(-c2nnc(N3CCN(c4ccccn4)CC3)c3ccccc23)cc1	.	.	.	.	/	/
CN1CCN(c2ccc(NC(=O)COc3cccc4ccccc34)cc2)CC1	.	.	.	25	.	39
CCC(=O)OCC(=O)N=c1sccn1Cc1ccccc1Cl	.	.	.	.	/	/
COC(=O)[C@H]1C[C@@H]1[C@H](NC(=O)c1ccccc1)c1ccccc1	.	.	.	.	/	/
Cc1cc(C)nc(-n2nc(C)c3c(C(F)F)cc(C)nc32)n1	.	.	.	.	/	/
CN1CCN(CCOCCOc2ccc(Br)cc2Cl)CC1	.	.	.	.	/	/
COc1cc2c3nnc(-c4ccc(F)cc4)c-3cn(Cc3ccccc3F)c2cc1OC	.	.	.	19	28	.
CSc1ccc(C(=O)NCC(c2ccco2)N(C)C)cc1[N+](=O)[O-] (stereo not drawn)	.	.	.	251	242	.
COc1ccc(/C=C/C(=O)Nc2ccc3nc4n(c(=O)c3c2)CCCC4)cc1	.	.	12	27	.	.
O=C(Cn1c(-c2ccccc2)c[n+]2ccsc12)c1ccc([N+](=O)[O-])cc1	.	.	.	81	.	40
CN(C)C(CNC(=O)CCNS(=O)(=O)c1ccccc1C(F)(F)F)c1ccccc1 (stereo not drawn)	.	.	.	25.3	29.1	.
COc1ccc(OC)c(-c2cc(C(=O)N3CCc4ccccc4C3)no2)c1	.	.	.	.	/	/
COCC1CCN(Cc2cn(-c3ccccc3F)nc2-c2cc(C)sc2C)CC1	.	.	.	42.5	54.9	.
CCOC(=O)N1CCN(c2c(NCCN(C)Cc3ccccc3)c(=O)c2=O)CC1	.	.	.	50	.	.
COc1cc2nc(Nc3cccc(F)c3)nc(N)c2cc1OC	.	.	.	27.3	.	.
COc1cccc(CN2CCCC(C(=O)c3ccc4c(c3)OCO4)C2)c1OC (stereo not drawn)	.	.	.	.	/	/
CCOc1ccc(C2C(C#N)=C(N)N(c3sc4c(c3C#N)CCCC4)C3=C2C(=O)CCC3)cc1 (stereo not drawn)	.	.	.	79.4	.	.
OC(CN1CCN(C(c2ccccc2)c2ccccc2)CC1)c1ccccc1 (stereo not drawn)	.	.	.	19	33	.
CC(=O)c1ccc(NC(=O)Nc2ccc3c(c2)N(C)C(=O)CS3)cc1	.	.	.	50	120	.
CN(C)C(CNC(=O)CCS(=O)(=O)c1ccccc1)c1ccccc1 (stereo not drawn)	.	.	.	59.6	.	.
O=C(/C=C/c1cccc([N+](=O)[O-])c1)NCCSCc1ccc(Cl)cc1	.	.	.	.	/	/
O=C(CCN1C(=O)c2ccccc2C1=O)NC(=S)Nc1cccc(Cl)c1	.	.	.	.	/	/
CCSc1nnc(NC(=O)c2cc(-c3ccccc3O)n[nH]2)s1	.	.	.	32	.	.
CSCCC(/C(O)=C(\C#N)c1nc2ccccc2[nH]1)N1C(=O)c2ccccc2C1=O (stereo not drawn)	.	.	.	57.7	48.8	.
CN=c1scc(-c2ccccc2F)n1/N=C/c1ccc(O)c(O)c1O	.	.	.	18	.	.
SMILES	OPRM1-OPRD1 inv	HTR5A inv ctr	HTR5A ag	MOR-DOR ag	MOR-DOR ag conf	HTR5A ag ctr2
Cc1ccccc1S(=O)(=O)Cc1ccc(C(=O)NCCN(CC(C)C)CC(C)C)o1	.	.	.	.	/	/
O=C(Cc1ccc(NC(=O)C2CCCN(C(=O)C3CC3)C2)cc1)Nc1cccc(C(=O)N2CCCC2)c1 (stereo not drawn)	.	.	.	.	/	/
Cc1ccc(N2CCN(C(=S)c3ccc(-c4cccc([N+](=O)[O-])c4)o3)CC2)cc1	.	.	.	.	/	/
CCOc1ccc(NC(=O)CSc2nc(=O)n(Cc3cccnc3)c3c2CCC3)cc1	.	.	.	.	/	/
COC(=O)c1c(NC(=O)C(=O)NCCCN2CCOCC2)sc2c1CCC2	.	.	.	.	/	/
N#CCC(=O)N/N=C/c1cn(Cc2ccc(Cl)c(Cl)c2)c2ccccc12	.	.	.	19.0	.	.
CCn1cc(CN2CCC(n3nccc3NC(=O)CCc3ccccc3)CC2)cn1	.	.	.	30.9	.	.
NNc1nc(Nc2ccc([N+](=O)[O-])cc2)nc(N2CCCCCC2)n1	.	.	.	.	/	/
COc1ccc(C2=CSC(/N=C/c3ccc(F)cc3)=NN2)cc1	.	.	.	.	/	/
COC(=O)c1c(N2C(=O)Nc3ccccc3N2O)sc(C)c1C	.	.	.	.	/	/
Cn1c(=N)n(CC(=O)c2ccc(Br)cc2)c2ccccc21	.	.	.	34.0	24.9	.
Cc1oc2c(c(C)cc3oc(=O)c(CC(=O)NCCC(=O)O)c(C)c32)c1C	.	.	.	.	/	/
Nc1c(C(=O)Nc2ccc(S(=O)(=O)N3CCCC3)cc2)sc2nc3cc4c(cc3cc12)CCC4	.	.	.	.	/	/
Cc1ccsc1C(=O)OCC(=O)N1CCc2ccccc2C1	.	.	.	.	/	/
Nc1c(C(=O)CSc2nccn2-c2ccc(Cl)cc2)c(=O)[nH]c(=O)n1C1CC1	.	.	.	.	/	/
CCc1nnc(N2CCN(c3ncnc4c3oc3ccccc34)CC2)s1	.	.	.	.	/	/
CN(C)C(CNC(=O)Nc1cccc(Cl)c1)c1cccnc1 (stereo not drawn)	.	.	.	202	.	.
CC(C)CC1Nc2ncnc(N3CCN(c4ccccc4)CC3)c2N(Cc2ccccc2)C1=O (stereo not drawn)	.	.	.	.	/	/
Cc1nc2ccccc2c(=O)n1CCN1CCOCC1	.	.	.	.	/	/
CC(c1ccccc1)C1CC(=O)N(c2ccc([N+](=O)[O-])cc2)C1=O (stereo not drawn)	.	.	.	.	/	/
COc1ccc(-c2nn(-c3ccccc3)cc2CNCc2cccnc2)c(F)c1	.	.	.	21.1	.	.
CCCC(=O)N1CCN(c2ccc(NC(=O)C(C)(C)C)cc2)CC1	.	.	.	.	/	/
COc1ccc(C2=NS(=O)(=O)N(C)C(C(=O)NC3CCCCC3)=C2)cc1	.	.	.	.	/	/
CN(C)C(CNC(=S)Nc1ccc(Cl)cc1)c1cccnc1 (stereo not drawn)	.	.	.	264	.	.
c1ccc(CCNc2ccnc3cc4ccccc4cc23)cc1	.	.	.	32.0	24.3	.
CCn1cc(CN2CCCC(C(=O)Nc3ccc(-c4nc5ccccc5[nH]4)cc3)C2)c(C)n1 (stereo not drawn)	.	.	.	31	.	.
COc1ccc(NC(=O)c2cc(-c3ccco3)nc3ccccc23)cc1	.	.	.	50	22	20
Cc1cccn2cc(-c3ccc(NC(=O)Cc4ccccc4)cc3)nc12	.	.	17.2	38.9	.	.
